Test results as given in PubChem BioAssay AID1159580 (chemical genetic matrix, 2015).
Out of some 5,500 compounds screened, about 2,000 (36%) were called active. Roughly 18% stayed inconclusive and do not appear here. Cut-off read from the data, not from the text of the source: active = normalized growth mostly below about 0.91 (no sharp cut-off); inconclusive = no clear call, values can overlap the other calls; inactive = mostly above about 0.92. The list shows a part of the results.

Test: chemical genetic growth profiling, strain panel (AID 1159580);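 note: tested at 20 µM; growth read once vehicle control cultures reached saturation at 30 °C; 1 = growth at the plate median or of vehicle wells; lower values mean less growth of the strain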
Conditions: growth OD

Measured: normalized growth

CCC(c1ccc(O)cc1)C(CC)c1ccc(O)cc1 (stereo not drawn)
inactive: S. cerevisiae deletion strains, locus YJR075W, strain HOC1, hits give low values 1.01 | S. cerevisiae deletion strains, locus YKL068W, hits give low values 0.99 | S. cerevisiae deletion strains, locus YKL085W, strain MDH1 (second series), hits give low values 0.984 | S. cerevisiae deletion strains, locus YKL085W, strain MDH1, hits give low values 0.984 | S. cerevisiae deletion strains, locus YKL160W, strain elf1, hits give low values 0.928 | S. cerevisiae deletion strains, locus YKL190W, strain CNB1, hits give low values 0.994 | S. cerevisiae deletion strains, locus YKR001C, strain vps1, hits give low values 0.99 | S. cerevisiae deletion strains, locus YKR026C, strain gcn3, hits give low values 0.982 | S. cerevisiae deletion strains, locus YKR091W, strain srl3, hits give low values 1 | S. cerevisiae deletion strains, locus YLL001W, strain dnm1, hits give low values 0.943 | S. cerevisiae deletion strains, locus YLL041C, strain sdh2, hits give low values 0.976 | S. cerevisiae deletion strains, locus YLR058C, strain SHM2, hits give low values 1 | S. cerevisiae deletion strains, locus YLR102C, strain apc9, hits give low values 1.01 | S. cerevisiae deletion strains, locus YLR268W, strain sec22, hits give low values 0.912 | S. cerevisiae deletion strains, locus YLR330W, strain CHS5, hits give low values 1.01 | S. cerevisiae deletion strains, locus YLR342W, strain FKS1 (second series), hits give low values 0.962 | S. cerevisiae deletion strains, locus YLR342W, strain FKS1, hits give low values 0.938 | S. cerevisiae deletion strains, locus YLR357W, strain rsc2, hits give low values 0.984 | S. cerevisiae deletion strains, locus YLR370C, strain arc18, hits give low values 0.993 | S. cerevisiae deletion strains, locus YLR371W, strain rom2, hits give low values 1.01 | S. cerevisiae deletion strains, locus YLR384C, strain iki3, hits give low values 1.01 | S. cerevisiae deletion strains, locus YLR418C, strain cdc73, hits give low values 0.871 | S. cerevisiae deletion strains, locus YML016C, strain PPZ1, hits give low values 0.996 | S. cerevisiae deletion strains, locus YML032C, strain rad52, hits give low values 0.935 | S. cerevisiae deletion strains, locus YML124C, strain tub3, hits give low values 1.01 | S. cerevisiae deletion strains, locus YMR078C, strain ctf18, hits give low values 0.994 | S. cerevisiae deletion strains, locus YMR125W, strain sto1, hits give low values 1.01 | S. cerevisiae deletion strains, locus YMR129W, hits give low values 0.957 | S. cerevisiae deletion strains, locus YMR223W, strain ubp8, hits give low values 0.94 | S. cerevisiae deletion strains, locus YMR231W, strain pep5, hits give low values 1.01 | S. cerevisiae deletion strains, locus YMR263W, strain SAP30, hits give low values 0.973 | S. cerevisiae deletion strains, locus YNL067W, strain RPL9B, hits give low values 0.956 | S. cerevisiae deletion strains, locus YNL128W, strain TEP1, hits give low values 1.02 | S. cerevisiae deletion strains, locus YNL153C, strain GIM3, hits give low values 0.982 | S. cerevisiae deletion strains, locus YNL209W, strain ssb2, hits give low values 0.976 | S. cerevisiae deletion strains, locus YNL233W, strain BNI4, hits give low values 0.974 | S. cerevisiae deletion strains, locus YNL248C, strain rpa49, hits give low values 0.942 | S. cerevisiae deletion strains, locus YNL250W, strain rad50, hits give low values 0.985 | S. cerevisiae deletion strains, locus YNL271C, strain bni1, hits give low values 0.985 | S. cerevisiae deletion strains, locus YNL298W, strain CLA4, hits give low values 0.912 | S. cerevisiae deletion strains, locus YNL322C, strain KRE1 (second series), hits give low values 0.985 | S. cerevisiae deletion strains, locus YNL322C, strain KRE1, hits give low values 1.01 | S. cerevisiae deletion strains, locus YNR049C, strain mso1, hits give low values 1 | S. cerevisiae deletion strains, locus YNR052C, strain pop2, hits give low values 0.938 | S. cerevisiae deletion strains, locus YOL006C, strain TOP1, hits give low values 0.769 | S. cerevisiae deletion strains, locus YOL012C, strain htz1 1.31 | S. cerevisiae deletion strains, locus YOL147C, strain pex11, hits give low values 0.997 | S. cerevisiae deletion strains, locus YOR061W, strain CKA2, hits give low values 0.984 | S. cerevisiae deletion strains, locus YOR069W, strain VPS5, hits give low values 0.999 | S. cerevisiae deletion strains, locus YOR070C, strain gyp1, hits give low values 0.942 | S. cerevisiae deletion strains, locus YOR080W, strain dia2, hits give low values 0.974 | S. cerevisiae deletion strains, locus YOR083W, strain WHI5, hits give low values 0.899 | S. cerevisiae deletion strains, locus YOR136W, strain idh2, hits give low values 0.996 | S. cerevisiae deletion strains, locus YOR144C, strain elg1, hits give low values 1.01 | S. cerevisiae deletion strains, locus YOR265W, strain rbl2, hits give low values 0.966 | S. cerevisiae deletion strains, locus YOR270C, strain vph1, hits give low values 0.792 | S. cerevisiae deletion strains, locus YOR290C, strain snf2, hits give low values 0.953 | S. cerevisiae deletion strains, locus YOR316C, strain cot1, hits give low values 1.01 | S. cerevisiae deletion strains, locus YPL055C, strain LGE1, hits give low values 0.979 | S. cerevisiae deletion strains, locus YPL078C, strain atp4, hits give low values 0.895 | S. cerevisiae deletion strains, locus YPL106C, strain sse1, hits give low values 0.93 | S. cerevisiae deletion strains, locus YPL240C, strain hsp82, hits give low values 0.971 | S. cerevisiae deletion strains, locus YPL241C, strain CIN2, hits give low values 0.998 | S. cerevisiae deletion strains, locus YPR119W, strain clb2, hits give low values 1 | S. cerevisiae deletion strains, locus YPR141C, strain kar3, hits give low values 0.994 | S. cerevisiae deletion strains, locus YPR163C, strain tif3, hits give low values 1.02 | S. cerevisiae deletion strains, locus YPR167C, strain met16, hits give low values 0.987 | S. cerevisiae deletion strains, strain wtn01, hits give low values 0.959 | S. cerevisiae strains, strain wild type, hits give low values 0.995
active: S. cerevisiae deletion strains, locus YKL009W, strain mrt4, hits give low values 0.871 | S. cerevisiae deletion strains, locus YLL026W, hits give low values 0.862 | S. cerevisiae deletion strains, locus YLR027C, strain aat2, hits give low values 0.829 | S. cerevisiae deletion strains, locus YLR039C, strain RIC1, hits give low values 0.6 | S. cerevisiae deletion strains, locus YLR221C, strain rsa3, hits give low values 0.828 | S. cerevisiae deletion strains, locus YLR258W, strain gsy2, hits give low values 0.902 | S. cerevisiae deletion strains, locus YLR262C, strain YPT6 (second series), hits give low values 0.396 | S. cerevisiae deletion strains, locus YLR262C, strain YPT6, hits give low values 0.575 | S. cerevisiae deletion strains, locus YLR320W, strain mms22, hits give low values 0.868 | S. cerevisiae deletion strains, locus YML120C, strain ndi1, hits give low values 0.733 | S. cerevisiae deletion strains, locus YMR058W, strain fet3, hits give low values 0.864 | S. cerevisiae deletion strains, locus YMR205C, strain PFK2, hits give low values 0.844 | S. cerevisiae deletion strains, locus YMR307W, strain GAS1, hits give low values 0.592 | S. cerevisiae deletion strains, locus YNL071W, strain lat1, hits give low values 0.786 | S. cerevisiae deletion strains, locus YNL307C, strain MCK1, hits give low values 0.877 | S. cerevisiae deletion strains, locus YOR001W, strain rrp6, hits give low values 0.808 | S. cerevisiae deletion strains, locus YOR106W, strain vam3, hits give low values 0.804 | S. cerevisiae deletion strains, locus YOR184W, strain ser1, hits give low values 0.761 | S. cerevisiae deletion strains, locus YPL051W, strain arl3, hits give low values 0.849
